Experimental findings from publication PMC4336329 (PLoS ONE, 2015) are described below.

About 14,000 (4.5%) of roughly 310,000 compounds showed an effect of 50% or more. The effect is printed as a negative number. The entries come from a sample that favours strong results as a whole.
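Note: peak tail current of the secondary pulse compared with the same well before compound.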

The assay deals with human ether-à-go-go-related gene (hERG) potassium channel (human, UniProt Q12809). The experiment in a line: primary screen, population patch clamp on CHO cells stably expressing hERG; higher = less effect of the substance.
Chain of human ether-à-go-go-related gene (hERG) potassium channel (Q12809 whole entry, looked up): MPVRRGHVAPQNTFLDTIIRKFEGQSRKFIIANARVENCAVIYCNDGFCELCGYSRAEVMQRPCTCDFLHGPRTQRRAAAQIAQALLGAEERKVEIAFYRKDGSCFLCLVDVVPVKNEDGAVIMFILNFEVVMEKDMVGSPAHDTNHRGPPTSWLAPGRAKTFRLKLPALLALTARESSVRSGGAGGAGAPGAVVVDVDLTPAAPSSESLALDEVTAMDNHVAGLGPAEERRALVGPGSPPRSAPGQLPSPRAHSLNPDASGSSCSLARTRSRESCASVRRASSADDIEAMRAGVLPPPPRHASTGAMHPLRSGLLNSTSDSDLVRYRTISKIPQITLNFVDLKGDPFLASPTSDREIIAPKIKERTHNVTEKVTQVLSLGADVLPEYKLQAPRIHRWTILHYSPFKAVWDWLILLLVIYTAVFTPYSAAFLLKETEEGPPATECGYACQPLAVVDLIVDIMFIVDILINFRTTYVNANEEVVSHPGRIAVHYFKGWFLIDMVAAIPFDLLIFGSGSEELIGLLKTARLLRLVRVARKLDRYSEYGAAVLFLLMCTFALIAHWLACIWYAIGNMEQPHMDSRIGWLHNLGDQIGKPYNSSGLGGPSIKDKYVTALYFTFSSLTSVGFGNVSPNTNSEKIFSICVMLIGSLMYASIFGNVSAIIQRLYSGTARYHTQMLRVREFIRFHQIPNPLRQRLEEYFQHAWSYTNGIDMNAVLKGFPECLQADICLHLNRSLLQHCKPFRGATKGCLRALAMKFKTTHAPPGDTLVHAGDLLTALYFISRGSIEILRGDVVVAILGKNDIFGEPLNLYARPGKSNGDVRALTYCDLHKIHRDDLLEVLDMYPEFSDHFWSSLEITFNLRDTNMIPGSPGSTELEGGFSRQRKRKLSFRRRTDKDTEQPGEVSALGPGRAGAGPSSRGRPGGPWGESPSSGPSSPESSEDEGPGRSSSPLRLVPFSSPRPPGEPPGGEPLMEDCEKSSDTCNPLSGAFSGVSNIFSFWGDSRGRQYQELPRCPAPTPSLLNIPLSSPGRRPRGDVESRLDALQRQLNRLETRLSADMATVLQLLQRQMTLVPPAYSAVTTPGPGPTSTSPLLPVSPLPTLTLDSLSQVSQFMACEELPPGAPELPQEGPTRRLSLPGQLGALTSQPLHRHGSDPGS
As for `OCCNc1nc2ccccc2[nH]1`, the “hERG current change (%, negative = inhibition) at 10uM” value came to 12.8%.
Consider `CCCCNC(=O)N1CCCN(c2ccc(C#N)cn2)CC1`, for which the “hERG current change (%, negative = inhibition) at 10uM” value is given as -49.8%.
In the case of `Oc1ccc(/C=N/N=C(c2ccccc2)c2ccccc2)c(O)c1O`, the “hERG current change (%, negative = inhibition) at 10uM” value is listed as 8.49%.
On to `CCN(Cc1ccccc1)CC(O)COc1ccccc1.Cl` (stereo not shown), for which the “hERG current change (%, negative = inhibition) at 10uM” value is reported as -25.7%.
With `Cc1cccnc1NC(=O)c1cccc(S(=O)(=O)N2CCCC2)c1`, the “hERG current change (%, negative = inhibition) at 10uM” value stood at -8.13%.
Regarding `CC1CCC(NC(=O)COC(=O)c2ccco2)CC1` (stereo not shown), the “hERG current change (%, negative = inhibition) at 10uM” value stood at 7.07%.
For `COc1ccccc1-c1ccc(SCc2cccc(C)c2)nn1`, the “hERG current change (%, negative = inhibition) at 10uM” value was -26.6%.
In the case of `Cc1cccc(NS(=O)(=O)c2cccc(C(=O)N3CCCCCC3)c2)c1`, the “hERG current change (%, negative = inhibition) at 10uM” value is -3.09%.
Turning to `CC(=NCCCn1ccnc1)c1c(-c2ccccc2)[nH]n(-c2nc3ccccc3s2)c1=O`, the “hERG current change (%, negative = inhibition) at 10uM” value is recorded as -70.8%.
As to `O=C(CSc1nnc(Cc2cc(=O)[nH]c(=O)[nH]2)n1-c1ccc(Cl)cc1)NC1CCCC1`, the “hERG current change (%, negative = inhibition) at 10uM” value stood at 10.7%.
Regarding `Cl.c1coc(Cn2nnnc2CN2CCN(C3CCCCC3)CC2)c1`, the “hERG current change (%, negative = inhibition) at 10uM” value is on record as -41.4%.
The value for `Cc1c(C(=O)N/N=C/c2ccc(N3CCOCC3)cc2)nc2ccccn12` was -1.87%; that for `COc1ccc(NC(=O)c2ccco2)cc1NC(=O)c1cccc(OC(C)C)c1` was -96.7%.
With `CCc1ccccc1OCCCN1CCCC1.O=C(O)C(=O)O`, the “hERG current change (%, negative = inhibition) at 10uM” value worked out at -17.6%.
The value for `CCc1nn(CCCC(=O)Nc2ccc(C)c(C)c2)c(=O)c2cc3occc3n12` was 4.15%; that for `CN(CCc1ccccn1)C(=O)CCC1CCCN(C(=O)NC2CCCCC2)C1` (stereo not shown) was 17.4%; that for `CN1CCN(C(=O)c2cnn(-c3ccccc3)c2NC(=O)c2ccccc2Br)CC1` was 3.72%.
For `Fc1ccc(-c2cn(-c3ccccc3)c3[n+]2CCS3)cc1.O.[Br-]` the value was -45.3%; for `CC(C)OC(=O)/C(C#N)=C\c1cccnc1`, 26.3%.
Turning to `CCOC(=O)c1ccc(NC(=O)c2cccc3c2C(=O)N(CC2CCCO2)C3)cc1` (stereo not shown), the “hERG current change (%, negative = inhibition) at 10uM” value is -2.27%.
For `Cc1nonc1C(=O)N1CCCC(N2CCN(c3ccc(F)cc3)CC2)C1` (stereo not shown) the value was -51.8%.
For `COc1ccc(CCn2nnnc2C(c2ccccc2)N2CCN(C)CC2)cc1OC.Cl` (stereo not shown) the value was 7.37%.
In the case of `CCC(=O)Nc1ccc(C(=O)CSc2nnc(-c3ccc(NS(=O)(=O)CC)cc3)o2)cc1OC`, the “hERG current change (%, negative = inhibition) at 10uM” value was 5.26%.
As for `Cc1ccc(CN(C)CC(=O)NC(C)c2ccccc2)cc1` (stereo not shown), the “hERG current change (%, negative = inhibition) at 10uM” value was -16%.
As to `Cc1ccc(C)c(N2CCN(c3nc4ccccc4c(=O)n3Cc3ccccc3)CC2)c1`, the “hERG current change (%, negative = inhibition) at 10uM” value worked out at 14.1%.
`CCNc1nc(N2CCOCC2)nc(N(c2ccccc2)c2ccccc2)n1`: the “hERG current change (%, negative = inhibition) at 10uM” value was -12.9%.
For `CCC/C(=N\NC(=O)CNC(=O)c1ccc(Cl)cc1)c1ccccc1` the value was -1.56%; for `CC(C)C[C@H](NC(=O)N1c2ccccc2NC(=O)[C@@H]1C(C)C)C(=O)N[C@@H](Cc1ccccc1)C(=O)O`, -2.11%.
As to `Cc1cccc(NC(=O)COC(=O)CCCC2=NS(=O)(=O)c3ccccc3N2)c1`, the “hERG current change (%, negative = inhibition) at 10uM” value is 10.7%.
As to `CCC1CCC(N2CCN(c3ccc([N+](=O)[O-])cc3)CC2)CC1` (stereo not shown), the “hERG current change (%, negative = inhibition) at 10uM” value is reported as -79.8%.
For `O=C(CCCCCn1c(=O)[nH]c2ccccc2c1=O)NCCCN1CCN(c2ccccc2F)CC1`, the “hERG current change (%, negative = inhibition) at 10uM” value is on record as -79.2%.
The value for `COc1ccccc1-c1nnc(C2CCN(S(=O)(=O)c3cccc([N+](=O)[O-])c3)CC2)o1` was -57.6%.
In the case of `O=C(NC1CCCc2ccccc21)c1cn2ccccc2n1` (stereo not shown), the “hERG current change (%, negative = inhibition) at 10uM” value is listed as -25.5%.
In the case of `CCOC(=O)c1c(-c2ccccc2)csc1NC(=S)NC`, the “hERG current change (%, negative = inhibition) at 10uM” value amounted to -3.27%.
For the molecule `O=C(c1ccc(Cl)c(S(=O)(=O)N2CCCCC2)c1)N1CCCC1`, the “hERG current change (%, negative = inhibition) at 10uM” value is -7.02%.
On to `CC(C)C(=O)Nc1nnc(SCc2cccc(F)c2)s1`, for which the “hERG current change (%, negative = inhibition) at 10uM” value is -8.88%.
Take `COC(=O)C1=C(N)Oc2cc(C)n(C)c(=O)c2C1c1ccc(Cl)cc1` (stereo not shown): the “hERG current change (%, negative = inhibition) at 10uM” value is recorded as 6.7%.
`CCCN(C(=O)Cn1ncc2c(=O)oc3ccccc3c21)c1cccc(C)c1`: the “hERG current change (%, negative = inhibition) at 10uM” value is reported as -54.3%.
With `O=C1CN(C(=O)COc2ccc(Cl)cc2Cl)c2ccccc2N1`, the “hERG current change (%, negative = inhibition) at 10uM” value is listed as 14.2%.
`COc1ccc(CN(C(=O)c2cnccn2)C(C(=O)Nc2ccc(F)cc2)c2ccccc2)cc1` (stereo not shown): the “hERG current change (%, negative = inhibition) at 10uM” value is listed as -68.2%.
As for `O=C1CCN(CCc2ccccc2)CCN1[C@H](COc1ccccc1)Cc1ccccc1`, the “hERG current change (%, negative = inhibition) at 10uM” value was -78.6%.
`CSc1nnc2c(n1)OC(c1cccn1C)N(C(C)=O)c1ccccc1-2` (stereo not shown): the “hERG current change (%, negative = inhibition) at 10uM” value was -10.1%.
For `Cc1cc(OCc2ccc(C(=O)n3cccn3)o2)ccc1Cl` the value was -0.553%.
